According to the supplement of paper PMC10037445:
Whole data set: some 2,900 compounds, median “NF-kB SEAP reporter activity, fold change vs agonist alone” near 0.99, cut for the highest 2% near 2.6. This excerpt belongs to a sample that is enriched for the highest values.

Tests used:
RAW-Dual [1] = experiment: NF-kB SEAP reporter activity, fold change vs agonist alone; higher = enhanced NF-kB activity
How it was run: (§1)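 Reporter activity is given as fold change relative to agonist-alone wells. To measure it, 50 nL of library stock was pin-tooled onto RAW-Dual macrophages (50,000 cells/well, DMEM, 384-well plates), a PRR agonist followed 1 h later, and cells stayed at 37 °C, 5% CO2. Twenty hours on, supernatant was assayed for IRF (QuantiLuc luminescence) and NF-κB (QuantiBlue, 620 nm absorbance), and wells under 70% of agonist-control IncuCyte confluency in both mask sets were marked cytotoxic.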

RAW-Dual [2] = experiment: NF-kB SEAP reporter activity, fold change vs agonist alone; cytotoxicity flag (confluency mask): not cytotoxic; higher = enhanced NF-kB activity
How it was run: as §1

RAW-Dual [3] = experiment: NF-kB SEAP reporter activity, fold change vs agonist alone; cytotoxicity flag (confluency mask): cytotoxic (confluency <70% of control); higher = enhanced NF-kB activity
How it was run: as §1

[4] = library stock concentration (final ~1000-fold dilution): 10 mM, cytotoxicity flag (confluency mask): not cytotoxic, agonist: Imiquimod (TLR7) […]
[5] = library stock concentration (final ~1000-fold dilution): 10 mM, cytotoxicity flag (confluency mask): not cytotoxic, agonist: MPLA (TLR4) […]
[6] = agonist: ODN 1826 (TLR9) 0.5 ug/mL
[7] = agonist: Pam2CSK4 (TLR2/6) 0.1 ug/mL
[8] = agonist: Pam3CSK4 (TLR2/1) 0.1 ug/mL
[9] = library stock concentration (final ~1000-fold dilution): 10 mM, cytotoxicity flag (confluency mask): cytotoxic (confluency <70% of control), agonist: Imiquimod (TLR7) […]
[10] = library stock concentration (final ~1000-fold dilution): 10 mM, cytotoxicity flag (confluency mask): cytotoxic (confluency <70% of control), agonist: MPLA (TLR4) […]

CCn1c(-c2nonc2N)nc2c(C#CC(C)(C)O)ncc(OCC3CCCNC3)c21 (centres undefined)
NF-kB SEAP reporter activity (RAW-Dual [1]; [4]): 1.87 | NF-kB SEAP reporter activity (RAW-Dual [1]; [5]): 1.95

CCn1c(-c2nonc2N)nc2c(C#CC(C)(C)O)ncc(OCC3CCCNC3)c21 (centres undefined) (library stock concentration (final ~1000-fold dilution): 10 mM)
NF-kB SEAP reporter activity (RAW-Dual [2]; agonist: LPS (TLR4) 0.1 ug/mL): 1.91 | NF-kB SEAP reporter activity (RAW-Dual [2]; [6]): 0.943 | NF-kB SEAP reporter activity (RAW-Dual [2]; [7]): 1.73 | NF-kB SEAP reporter activity (RAW-Dual [2]; [8]): 1.89

CC(C)Cc1ccc(C(C)C(=O)O)cc1.NCCCCC(N)C(=O)O (centres undefined) (library stock concentration (final ~1000-fold dilution): 10 mM water)
NF-kB SEAP reporter activity (RAW-Dual [2]; agonist: LPS (TLR4) 0.1 ug/mL): 1.42 | NF-kB SEAP reporter activity (RAW-Dual [2]; [6]): 1.2 | NF-kB SEAP reporter activity (RAW-Dual [2]; [7]): 1.54 | NF-kB SEAP reporter activity (RAW-Dual [2]; [8]): 1.39

CC(C)Cc1ccc(C(C)C(=O)O)cc1.NCCCCC(N)C(=O)O (centres undefined)
NF-kB SEAP reporter activity (RAW-Dual [1]; library stock concentration (final ~1000-fold dilution): 10 mM water, cytotoxicity flag (confluency mask): not cytotoxic, agonist: Imiquimod (TLR7) […]): 0.969 | NF-kB SEAP reporter activity (RAW-Dual [1]; library stock concentration (final ~1000-fold dilution): 10 mM water, cytotoxicity flag (confluency mask): not cytotoxic, agonist: MPLA (TLR4) […]): 1.08

CCCCc1nc(-c2ccc(OCCCN(CC)CC)cc2)cn1-c1ccc(Oc2ccc(Cl)cc2)cc1
NF-kB SEAP reporter activity (RAW-Dual [1]; [9]): 1.53 | NF-kB SEAP reporter activity (RAW-Dual [1]; [10]): 1.02

CCCCc1nc(-c2ccc(OCCCN(CC)CC)cc2)cn1-c1ccc(Oc2ccc(Cl)cc2)cc1 (library stock concentration (final ~1000-fold dilution): 10 mM)
NF-kB SEAP reporter activity (RAW-Dual [3]; agonist: LPS (TLR4) 0.1 ug/mL): 0.281 | NF-kB SEAP reporter activity (RAW-Dual [3]; [6]): 0.683 | NF-kB SEAP reporter activity (RAW-Dual [3]; [7]): 0.225 | NF-kB SEAP reporter activity (RAW-Dual [3]; [8]): 0.192

CCCCc1nc2cc(/C=C/C(=O)NO)ccc2n1CCN(CC)CC
NF-kB SEAP reporter activity (RAW-Dual [1]; [9]): 2.43 | NF-kB SEAP reporter activity (RAW-Dual [1]; [10]): 2.67

CCCCc1nc2cc(/C=C/C(=O)NO)ccc2n1CCN(CC)CC (library stock concentration (final ~1000-fold dilution): 10 mM)
NF-kB SEAP reporter activity (RAW-Dual [3]; agonist: LPS (TLR4) 0.1 ug/mL): 4.93 | NF-kB SEAP reporter activity (RAW-Dual [3]; [6]): 1.54 | NF-kB SEAP reporter activity (RAW-Dual [3]; [7]): 0.93 | NF-kB SEAP reporter activity (RAW-Dual [3]; [8]): 1.99

CN1C2CCC1CC(OC(c1ccccc1)c1ccccc1)C2.CS(=O)(=O)O (centres undefined)
NF-kB SEAP reporter activity (RAW-Dual [1]; [4]): 1.89 | NF-kB SEAP reporter activity (RAW-Dual [1]; [5]): 1.29

CN1C2CCC1CC(OC(c1ccccc1)c1ccccc1)C2.CS(=O)(=O)O (centres undefined) (library stock concentration (final ~1000-fold dilution): 10 mM)
NF-kB SEAP reporter activity (RAW-Dual [2]; agonist: LPS (TLR4) 0.1 ug/mL): 1.24 | NF-kB SEAP reporter activity (RAW-Dual [2]; [6]): 0.721 | NF-kB SEAP reporter activity (RAW-Dual [2]; [7]): 0.896 | NF-kB SEAP reporter activity (RAW-Dual [2]; [8]): 1.02

CC(NC(=O)CCC(F)(F)F)C(=O)NC1C(=O)N(CCO)c2ncccc2-c2ccccc21 (centres undefined)
NF-kB SEAP reporter activity (RAW-Dual [1]; [4]): 0.822 | NF-kB SEAP reporter activity (RAW-Dual [1]; [5]): 1.06

CC(NC(=O)CCC(F)(F)F)C(=O)NC1C(=O)N(CCO)c2ncccc2-c2ccccc21 (centres undefined) (library stock concentration (final ~1000-fold dilution): 10 mM)
NF-kB SEAP reporter activity (RAW-Dual [2]; agonist: LPS (TLR4) 0.1 ug/mL): 1.05 | NF-kB SEAP reporter activity (RAW-Dual [2]; [6]): 0.863 | NF-kB SEAP reporter activity (RAW-Dual [2]; [7]): 0.99 | NF-kB SEAP reporter activity (RAW-Dual [2]; [8]): 1.16

CNCCCC12CCC(c3ccccc31)c1ccccc12.Cl (library stock concentration (final ~1000-fold dilution): 10 mM)
NF-kB SEAP reporter activity (RAW-Dual [2]; agonist: LPS (TLR4) 0.1 ug/mL): 1.55 | NF-kB SEAP reporter activity (RAW-Dual [2]; [6]): 0.443 | NF-kB SEAP reporter activity (RAW-Dual [2]; [7]): 0.537 | NF-kB SEAP reporter activity (RAW-Dual [2]; [8]): 0.603

CNCCCC12CCC(c3ccccc31)c1ccccc12.Cl
NF-kB SEAP reporter activity (RAW-Dual [1]; [4]): 1.4 | NF-kB SEAP reporter activity (RAW-Dual [1]; [5]): 1.37

CC(=O)c1ccc2c(c1)c1cc(C(C)=O)ccc1n2CCNC(C)C.Cl (library stock concentration (final ~1000-fold dilution): 10 mM)
NF-kB SEAP reporter activity (RAW-Dual [3]; agonist: LPS (TLR4) 0.1 ug/mL): 0.329 | NF-kB SEAP reporter activity (RAW-Dual [3]; [6]): 0.209 | NF-kB SEAP reporter activity (RAW-Dual [3]; [7]): 0.0686 | NF-kB SEAP reporter activity (RAW-Dual [3]; [8]): 0.155

CC(=O)c1ccc2c(c1)c1cc(C(C)=O)ccc1n2CCNC(C)C.Cl
NF-kB SEAP reporter activity (RAW-Dual [1]; [9]): 0.156 | NF-kB SEAP reporter activity (RAW-Dual [1]; [10]): 0.26

CC1(C)OC2COC3(COS(N)(=O)=O)OC(C)(C)OC3C2O1 (centres undefined)
NF-kB SEAP reporter activity (RAW-Dual [1]; [4]): 0.928 | NF-kB SEAP reporter activity (RAW-Dual [1]; [5]): 0.824

CC1(C)OC2COC3(COS(N)(=O)=O)OC(C)(C)OC3C2O1 (centres undefined) (library stock concentration (final ~1000-fold dilution): 10 mM)
NF-kB SEAP reporter activity (RAW-Dual [2]; agonist: LPS (TLR4) 0.1 ug/mL): 0.898 | NF-kB SEAP reporter activity (RAW-Dual [2]; [6]): 1.01 | NF-kB SEAP reporter activity (RAW-Dual [2]; [7]): 0.955 | NF-kB SEAP reporter activity (RAW-Dual [2]; [8]): 1.12
